Data taken from PubChem BioAssay (NCATS).
Inconclusive results are not listed. Calls of active or inactive are those of the source. The call rests on the fitted dose curve; in most records, active means well fitted inhibition curve with a large enough effect; inconclusive means small, poorly fitted or top-dose-only effect; inactive means flat fitted curve, though single readings scatter.

target: Ubiquitin carboxyl-terminal hydrolase 1 (Homo sapiens) (UniProt O94782); experiment: Inhibitors of USP1/UAF1: Pilot qHTS (AID 504865); conditions: purified USP1/UAF1, Ub-rhodamine cleavage fluorescence; series mostly up to 114 µM; activity change, negative = inhibition: at the top concentration; further: nearly all actives have a fitted effect of over 35% in size;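 on activity change, negative = inhibition: rhodamine fluorescence freed from ubiquitin-rhodamine substrate followed over time; top concentration of the series differs between compounds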
How it was run: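 USP1/UAF1 complex (1nM) preincubated with compound 15 min at room temperature, then Ub-Rho substrate (150nM final) added. Fluorescence read kinetically at 480/540 nm, 6 reads every 60 seconds. Buffer: 50mM HEPES pH 7.8, 0.5mM EDTA, 0.1 mg/ml BSA, 1mM TCEP, 0.01% Tween-20.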
On the % scale 0 is the no-effect control and ±100 the full control effect; potency means the concentration at half of the fitted maximal effect.

Sequence of Ubiquitin carboxyl-terminal hydrolase 1 (Homo sapiens) (O94782 whole entry, looked up): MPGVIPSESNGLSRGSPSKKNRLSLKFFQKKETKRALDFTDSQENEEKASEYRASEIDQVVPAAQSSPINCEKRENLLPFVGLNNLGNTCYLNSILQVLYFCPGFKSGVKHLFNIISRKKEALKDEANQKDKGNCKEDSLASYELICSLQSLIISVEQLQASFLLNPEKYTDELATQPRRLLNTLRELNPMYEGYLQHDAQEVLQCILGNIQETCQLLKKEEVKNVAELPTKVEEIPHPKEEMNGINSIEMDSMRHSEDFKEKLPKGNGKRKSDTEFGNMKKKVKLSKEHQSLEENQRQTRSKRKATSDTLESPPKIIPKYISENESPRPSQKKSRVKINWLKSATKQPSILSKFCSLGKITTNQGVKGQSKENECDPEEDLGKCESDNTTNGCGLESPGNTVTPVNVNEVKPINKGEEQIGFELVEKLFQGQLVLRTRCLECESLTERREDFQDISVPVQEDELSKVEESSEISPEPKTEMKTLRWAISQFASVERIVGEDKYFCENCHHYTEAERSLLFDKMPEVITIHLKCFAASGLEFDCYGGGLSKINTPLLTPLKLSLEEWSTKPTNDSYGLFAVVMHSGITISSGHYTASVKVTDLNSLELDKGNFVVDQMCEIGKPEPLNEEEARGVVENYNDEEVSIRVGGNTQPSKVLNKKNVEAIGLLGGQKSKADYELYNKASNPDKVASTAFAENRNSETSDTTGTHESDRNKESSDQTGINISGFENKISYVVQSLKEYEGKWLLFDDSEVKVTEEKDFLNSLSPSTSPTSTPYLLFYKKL

Row | Structure (SMILES) | activity change, negative = inhibition | Potency
1 | C=CCN1CCCC1CNC(=O)c1cc(S(N)(=O)=O)cc(OC)c1OC (stereo not given) | -0.641% (inactive) | –
2 | CN(C)C=Nc1c(I)cc(I)c(CCC(=O)O)c1I | -12.1% (inactive) | –
3 | FC(F)(F)C(F)(F)C(F)(F)C(F)(F)C(F)(F)C(F)(F)F | -6.87% (inactive) | –
4 | CC(=O)N=c1sc(S(N)(=O)=O)nn1C | -0.983% [at 54.9 µM] (inactive) | –
5 | CCCCCc1ccc(C)cc1O | – | 35.5 µM (active)
6 | Cc1cc(=O)c(C(=O)N[C@@H](C(=O)N[C@@H]2C(=O)N3C(C(=O)O)=C(CSc4nnnn4C)CS[C@H]23)c2ccc(O)cc2)c[nH]1 | 2.08% (inactive) | –
7 | CCN(CC)CCOC(=O)c1cccnc1 | -8.24% (inactive) | –
8 | O=P(O)(O)OP(=O)(O)O | -5.25% (inactive) | –
9 | O=C(CCCN1CCN2CCCC2C1)c1ccc(F)cc1 (stereo not given) | -9.42% (inactive) | –
10 | CCCCC[C@H](O)/C=C/[C@@H]1[C@H]2C/C(=C/CCCC(=O)O)O[C@H]2C[C@H]1O | -8.1% (inactive) | –
11 | COc1cc(S(C)=O)ccc1-c1nc2ncccc2[nH]1 (stereo not given) | – | inactive
12 | CC[C@H]1OC(=O)[C@H](C)[C@@H](O[C@H]2C[C@@](C)(OC)[C@@H](O)[C@H](C)O2)C(C)[C@@H](O[C@@H]2O[C@H](C)C[C@H](N(C)C)[C@@H]2O)[C@](C)(OC)C[C@@H](C)C(=O)[C@H](C)[C@@H](O)[C@]1(C)O (stereo not given in full) | -1.01% (inactive) | –
13 | O=S(=O)(O)CC(S)CS (stereo not given) | -9.27% (inactive) | –
14 | O=C(O)CCC/C=C\C[C@@H]1[C@@H](/C=C/[C@@H](O)COc2cccc(C(F)(F)F)c2)[C@H](O)C[C@@H]1O | -8.47% (inactive) | –
15 | CC(C)C1=CC2=CC[C@@H]3[C@](C)(CCC[C@@]3(C)C(=O)O)[C@H]2CC1 | -6.33% (inactive) | –
16 | CCC(C(=O)NC(N)=O)c1ccccc1 (stereo not given) | -10.4% (inactive) | –
17 | CCN(CC)CCOc1ccc2nc(N(C)C)sc2c1 | -0.59% (inactive) | –
18 | CC(=O)[O][Al][O]C(C)=O | -1.8% (inactive) | –

Row | Structure (SMILES) | activity change, negative = inhibition | Potency
19 | CC(C)Cc1ccc([C@@H](C)C(=O)NS(C)(=O)=O)cc1 | -13.7% (inactive) | –
20 | C[Se]CC[C@H](N)C(=O)O | -5.97% (inactive) | –
21 | O=C(O[C@H]1CN2CCC1CC2)N1CCc2ccccc2[C@@H]1c1ccccc1 | 1.77% (inactive) | –
22 | CCCOC(=O)c1ccccc1O | -2.68% (inactive) | –
23 | CN1C(=O)C[C@@H](C(=O)N[C@@H](Cc2cnc[nH]2)C(=O)N2CCC[C@H]2C(N)=O)NC1=O | -3.31% (inactive) | –
24 | C=CC(=O)O | -0.804% (inactive) | –
25 | c1ccc(-n2cnnn2)cc1 | -1.92% (inactive) | –
26 | O=C1[O][Bi][O]c2ccccc21 | -2.06% (inactive) | –
27 | NCC[C@H](O)C(=O)N[C@@H]1C[C@H](N)[C@@H](O[C@H]2O[C@H](CN)[C@@H](O)[C@H](O)[C@H]2O)[C@H](O)[C@H]1O[C@H]1O[C@H](CO)[C@@H](O)[C@H](N)[C@H]1O | 0.456% (inactive) | –
28 | CC(CCc1ccc(O)cc1)NCC(O)c1ccc(O)cc1 (stereo not given) | -3.83% (inactive) | –
29 | Cc1c(C)c2c(c(C)c1OC(=O)CCC(=O)O)CC[C@@](C)(CCC[C@H](C)CCC[C@H](C)CCCC(C)C)O2 | – | 35.5 µM (active)
30 | CC(=O)Oc1cccc(C(=O)O)c1OC(C)=O | -9.59% (inactive) | –
31 | CNC(=O)C[C@@H](N)C(=O)N[C@@H](C(=O)N[C@@H]1C(=O)N2[C@@H]1SC(C)(C)[C@@H]2C(=O)O)c1ccc(O)cc1 | 1.41% (inactive) | –
32 | CN(Cc1ccccc1)Cc1ccccc1 | -7.11% (inactive) | –
33 | NC(=O)[C@H]1O[C@@H](O)[C@H](O)[C@@H](O)[C@@H]1O | -0.256% (inactive) | –
34 | CCN(CC)CCC(=O)N1c2ccccc2Sc2ccc(C(F)(F)F)cc21 | -8.68% (inactive) | –
35 | O=C(O)CCCC/C=C(\c1ccccc1)c1cccnc1 | -6.19% (inactive) | –
